Reference: PubChem BioAssay (NCI)
This is part of a sample that, as a whole, favours compounds with a hit. Of some 83,000 tested, about 20% had one in any assay.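 Interpretation: 100, growth as untreated; towards 0, rising growth inhibition; 0, no net growth; 0 to -100, cell death. Compounds scoring below 10 were considered active.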 A number with no mark means an inactive call. Calls of active or inactive are those of the source.

How the values were obtained:
Assay in all cases: NCI-60 one-dose screen, 48 h (100 = growth as untreated, 0 = no growth, -100 = all killed)
Details in all cases: 10 µM
NCI-H23 lung = test system: NCI-H23 lung
NCI-H226 lung = test system: NCI-H226 lung
HOP-62 NSCLC = test system: HOP-62 NSCLC
NCI-H460 lung = test system: NCI-H460 lung
HOP-92 NSCLC = test system: HOP-92 NSCLC
A549/ATCC NSCLC = test system: A549/ATCC NSCLC
786-0 renal = test system: 786-0 renal
COLO 205 colon = test system: COLO 205 colon
DU-145 prostate = test system: DU-145 prostate
K-562 leukemia = test system: K-562 leukemia
MALME-3M melanoma = test system: MALME-3M melanoma
MDA-MB-231 breast = test system: MDA-MB-231 breast
RXF 393 renal = test system: RXF 393 renal
SF-268 CNS = test system: SF-268 CNS
SF-295 CNS = test system: SF-295 CNS
SF-539 CNS = test system: SF-539 CNS
M14 melanoma = test system: M14 melanoma
NCI-H522 lung = test system: NCI-H522 lung
UACC-257 melanoma = test system: UACC-257 melanoma

SMILES | growth (NCI-H23 lung) | growth (NCI-H226 lung) | growth (HOP-62 NSCLC) | growth (NCI-H460 lung) | growth (HOP-92 NSCLC) | growth (A549/ATCC NSCLC) | growth (786-0 renal) | growth (COLO 205 colon) | growth (DU-145 prostate) | growth (K-562 leukemia) | growth (MALME-3M melanoma) | growth (MDA-MB-231 breast) | growth (RXF 393 renal) | growth (SF-268 CNS) | growth (SF-295 CNS) | growth (SF-539 CNS) | growth (M14 melanoma) | growth (NCI-H522 lung) | growth (UACC-257 melanoma)
CC(=O)N[C@H](C(=O)N[C@@H](CCCNC(=N)N)C(=O)N[C@@H](CCCCN)C(=O)N[C@@H](CCCNC(=N)N)C(=O)N[C@]1(C)CCC/C=C\CCC[C@@](C)(C(=O)N[C@@H](CC(C)C)C(=O)N[C@@H](CC(C)C)C(=O)N[C@@H](CCC(N)=O)C(=O)N[C@@H](CCC(=O)O)C(=O)N[C@@H](CCCNC(=N)N)C(=O)N[C@@H](CCC(=O)O)C(=O)N[C@@H](CC(C)C)C(=O)N[C@H](C(=O)N[C@@H](CCC(=O)O)C(N)=O)C(C)C)NC(=O)[C@H](CCCNC(=N)N)NC(=O)[C@H](CC(C)C)NC1=O)C(C)C | 106% | 102% | 109% | 105% | 115% | 94.7% | 98.1% | 102% | 99.7% | 104% | 137% | 108% | 119% | 101% | 106% | 102% | 107% |  | 
O=C(COc1cccc(/C=C2\CSc3ccc(Cl)cc3C2=O)c1)c1ccc(Cl)cc1 | 75.1% | 84.3% | 83.6% | 91.3% | 15.6% |  | 94.6% | 115% |  | 17.3% |  | 32% |  | 88.2% | 81.2% | 80.3% | 94.7% | 36.8% | 84.6%
CS(=O)(=O)c1nccc(-c2c(-c3cccc(OCCN4CCOCC4)c3)nc3sccn23)n1 | 90.3% | 83.9% | 76.9% | 101% | 27.9% |  | 90.6% | 97.9% | 91.9% | 91.5% | 105% | 67.9% | 89.2% | 107% | 104% | 81.3% | 113% | -63.3% (active) | 110%
CCOC(=O)c1cc(C(=O)c2ccc(OC)c(OC)c2)n2c1ccc1ccc3cccnc3c12 | 39.2% | 64.4% | 29.8% | 11% | 18.9% |  | 33.3% | -2.29% (active) | 21.7% | 14.7% | 40.1% | 45.2% | 24.8% | 51.8% | 12% | 9.16% (active) | 7.8% (active) | 0.908% (active) | 51%
CN(C)c1ccc(/C=N/NC(=O)c2ccccc2Nc2cccc(C(F)(F)F)c2)cc1 | 91.2% | 101% | 79.6% | 96.3% | 73% |  | 90.1% | 111% |  | 77.8% |  | 70.9% |  | 93.7% | 111% | 105% | 105% | 83.2% | 101%
CN(C)CCCOc1cccc(NC2=C(Cl)C(=O)C(Nc3cccc(OCCCN(C)C)c3)=C(Cl)C2=O)c1 | -67.1% (active) | -70% (active) | -85.1% (active) | 38.3% | -74.3% (active) |  | -94.2% (active) | -79.7% (active) | -97.7% (active) | -29.7% (active) | -74.8% (active) | -73.6% (active) | -88.8% (active) | -62.6% (active) | 64.3% | -77.7% (active) | -75.6% (active) | -79.5% (active) | -90.1% (active)
COc1cc2c(cc1NC(=O)C(Cl)Cl)-c1ccc(NC(=O)C(Cl)Cl)cc1C2 | 48.6% | 19.3% | -58.3% (active) | -51.6% (active) | 40.2% |  | 48.4% | -86.5% (active) | -68.4% (active) | 20.7% | 115% | -18% (active) | -59.2% (active) | -31.2% (active) | -12.8% (active) | -14.9% (active) | 69.8% | 82.5% | -13.1% (active)
CN(C)CCCOc1ccc(NC2=C(Cl)C(=O)C(Nc3ccc(OCCCN(C)C)cc3)=C(Cl)C2=O)cc1 | -72% (active) | -84.1% (active) | -98.2% (active) | -65.7% (active) | -74.9% (active) | -56.2% (active) | -50% (active) | -74.3% (active) | -95.8% (active) | -11.7% (active) | -71.7% (active) | -80.2% (active) | -97.9% (active) | -51.2% (active) | -22.8% (active) | -87.9% (active) | -71.8% (active) |  | -88.2% (active)
COc1ccc(-c2cc(-c3ccc(Cl)cc3)nc(SCCCC(=O)NO)n2)cc1OC | -8.91% (active) | -5.3% (active) | 2.14% (active) | -17.7% (active) | -0.324% (active) | 8.3% (active) | 4.57% (active) | 6.86% (active) | 14.2% | 3.01% (active) | 6.86% (active) | 6.55% (active) | -38.2% (active) | 8.6% (active) | -32.6% (active) | -35.7% (active) | -40.2% (active) |  | 16.1%
CCOC(=O)C1C(C(=O)OCC)C2C(=O)C3C(C(=O)OCC)C(C(=O)OCC)C3C(=O)C12 (stereo not given) | 98.9% | 100% | 96.2% | 103% | 104% | 100% | 103% | 120% | 110% | 94.2% | 106% | 110% | 112% | 101% | 101% | 105% | 110% |  | 108%
O=C(CCc1nnc2sc(-c3cc(O)c(O)c(O)c3)nn12)c1nc2ccccc2[nH]1 | 88.9% | 89.9% | 105% | 105% | 69.4% | 108% | 107% | 114% | 112% | 8.3% (active) | 103% | 102% | 115% | 113% | 82.8% | 80% | 105% |  | 110%
COc1ccc(/C=C2\CCCC3=C2N=C2SC(C)=CN2C3c2ccc(OC)cc2)cc1 (stereo not given) | 90.3% | 94.1% | 104% | 104% | 93.8% | 90.7% | 104% | 115% | 107% | 96.1% | 80% | 101% | 102% | 116% | 106% | 111% | 98.8% |  | 90.9%
CCOC(=O)CC(S(=O)(=O)c1ccccc1)S(=O)(=O)c1ccccc1 | 98.3% | 95.7% | 109% | 103% | 89.7% | 95.3% | 115% | -87.1% (active) | 111% | 78.7% | 39.8% | 109% | 57.5% | 101% | 108% | 104% | 115% |  | 89.6%
CCOC(=O)Cn1c(=O)c2sc3ncccc3c2n2nnc(-c3ccccc3)c12 | 100% | 103% | 95.4% | 125% | 71% |  | 99.9% | 104% | 119% | 96.4% |  | 87.2% | 112% | 112% | 110% | 105% | 99% | 92.2% | 108%
COc1cc(-c2csc(NC(=O)Nc3ccc(Cl)c(C(F)(F)F)c3)n2)cc(OC)c1OC | 1.27% (active) | -6.43% (active) | -23.8% (active) | 2.24% (active) | -35.4% (active) | 0.191% (active) | -12.4% (active) | -58.1% (active) | 14.4% | 14.2% | -28.1% (active) | -32.2% (active) | -6.49% (active) | 21.3% | -34.7% (active) | 5.05% (active) | -4.86% (active) |  | 
CC(C)c1ccc(C(C)C(=O)N(CC2=C(C(C)c3ccccn3)c3ccccc3C2)C(C)C)cc1 (stereo not given) | 26.3% | 57.1% | 59.2% | 23.1% | 20.3% |  | 40.9% |  | 57.6% | 24.5% |  | 48.4% | 45.6% | 46% | 25.6% | 61.4% | 48.1% | 24.9% | 49.3%
CCOC(=O)c1cc(C(=O)c2cc(OC)c(OC)c(OC)c2)n2ncc3ccccc3c12 | 82.5% | 95.1% | 89.5% | 51.3% | 81.6% | 54.8% | 94.5% | 60.4% | 83.6% | 23% | 70.5% | 98.7% | 88.3% | 84% | 72.5% | 86.7% | 50.2% |  | 57.1%
